Results filed as inconclusive are left out. Activity calls are given as the source filed them. Calls follow the shape of the dose curve; as a rule, active = well fitted inhibition curve with a large enough effect; inconclusive = small, poorly fitted or top-dose-only effect; inactive = no such curve, though single readings can be large or run the other way.
Tested on: Zika virus NS2B-NS3 protease (linked construct)
Assay: Primary screen NINDS Rhodamine qHTS for Zika virus inhibitors (AID 1347160); also: nearly all actives have a fitted effect of over 55% in size
Details: purified NS2B-NS3 protease, Rhodamine110 substrate fluorescence; series mostly up to 57.1 µM; activity change, negative = inhibition: at the top concentration
How it was run: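 Purified NS2B-NS3 protease with the NS2B hydrophilic domain joined by a flexible linker (25 nM) in 10 mM Tris-HCl pH 8.0, 0.01% Tween 20, preincubated 15 min at RT with compound; Rhodamine110 peptide substrate 1.5 µM; fluorescence change over 15 min; 4-parameter Hill fit.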
% is scaled to controls: 0 for no effect and ±100 for the full control effect.

SMILES | activity change, negative = inhibition | outcome
CNC(=O)c1cc(Oc2ccc(NC(=O)Nc3ccc(Cl)c(C(F)(F)F)c3)c(F)c2)ccn1 | -25.3% (inactive) | 
CNC(=O)c1ccc2c(C(=Nc3cccc(CN(C)C)c3)c3ccccc3)c(O)[nH]c2c1 | 31.8% (inactive) | 
CS(=O)(=O)c1ccc(C2=C(c3ccccc3)C(=O)OC2)cc1 | 3.65% (inactive) | 
COC(=O)N1CCN(Cc2cccc(NC(=O)Nc3ccc(C)nc3)c2F)CC1 |  | inactive
Nc1ccc(-c2ccc3ncc4ccc(=O)n(-c5cccc(C(F)(F)F)c5)c4c3c2)cn1 |  | inactive
CC(C)(OCc1nn(Cc2ccccc2)c2ccccc12)C(=O)O | 24.6% (inactive) | 
CN1C(=O)C(Cc2c[nH]c3ccccc23)NC1=S (configuration not stated) | -2.57% [at 33.1 µM] (inactive) | 
CN(C)c1nc(Cc2ccc(NC(=O)c3ccc(C(F)(F)F)cc3)cc2)nc(N(C)C)c1CC(=O)O | 11.9% (inactive) | 
CN1CCN(c2cccc(Nc3nc4c(-c5ccc(S(C)(=O)=O)cc5)cccn4n3)c2)CC1 |  | inactive
Cc1cccc2c1CC[C@H](CN1CCC(c3c(Cl)cccc3Cl)CC1)C[C@@H]2O | 5.91% (inactive) | 
Cc1cnc(CNC(=O)c2c(=O)c3ccc(N4CCCN(C)CC4)nc3n3c2sc2ccccc23)cn1 | 6.93% [at 10.7 µM] (inactive) | 
COc1nc(C)cnc1NS(=O)(=O)c1cccnc1-c1ccc(-c2nnco2)cc1 | -15.7% (inactive) | 
CC(=O)Nc1cccc(-n2c(=O)n(C3CC3)c(=O)c3c(Nc4ccc(I)cc4F)n(C)c(=O)c(C)c32)c1 | 21% (inactive) | 
Cc1cnc(Nc2cccc(CN3CCOCC3)c2)nc1Nc1cccc(S(=O)(=O)NC(C)(C)C)c1 | -1.58% (inactive) | 
CNc1nc(Nc2ccc(C(=O)N3CCOCC3)cc2OC)ncc1Cl |  | inactive
CCCCn1c(=O)n(Cc2ccccc2F)c(=O)c2[nH]c(Cc3ccc(NC(C)=O)cc3)nc21 | 30.3% (inactive) | 
O=C1C(c2c(O)[nH]c3ccccc23)=Nc2ccccc21 | 8.23% [at 33.1 µM] (inactive) | 
CC1(C)CC(=O)c2c(C(F)(F)F)nn(-c3ccc(C(N)=O)c(NC4CCC(O)CC4)c3)c2C1 (configuration not stated) | 23.5% (inactive) | 
COc1ccc(Cn2ccc3ccc(C(=O)NO)cc32)cc1 | 13.4% (inactive) | 
O=c1[nH]nc(OCCCc2ccc(Cl)cc2)c(NCc2cccnc2)c1Br | 8.02% (inactive) | 
CN1CCC(COc2cnc(-c3cccc(Cn4nc(-c5cccc(C#N)c5)ccc4=O)c3)nc2)CC1 |  | inactive
CC1=C(C(=O)Nc2cc3cn[nH]c3cc2F)C(c2ccc(C(F)(F)F)cc2)CC(=O)N1 (configuration not stated) | -3.5% (inactive) | 
CCn1c(-c2nonc2N)nc2cncc(CNC3CCNCC3)c21 | 91.6% (inactive) | 
Cc1c(C(=O)Nc2ccc(N3C[C@@H](C)O[C@@H](C)C3)nc2)cccc1-c1ccc(OC(F)(F)F)cc1 | -11.5% (inactive) | 
Cc1ccc2c(c1)c1c(n2CCc2ccc(C)nc2)CCN(C)C1 |  | inactive
Nc1[nH]nc2nnc(-c3c(-c4ccccc4)nn4ccccc34)cc12 | 7.13% (inactive) | 
Cc1ccccc1C(C(=O)NC1CCCCC1)N(C(=O)CNc1ccc(C#N)cc1)c1cccc(F)c1 (configuration not stated) | 13% (inactive) | 
